Source: PubChem BioAssay
HT1080NT lethal: kills 2HG-producing HT-1080-NT fibrosarcoma cells; HT-1080-NT fibrosarcoma viability, CellTiter-Glo ATP luminescence, 48 h; 360,000 compounds, 1.6% hits; Potency, µM (series often up to 46.1 µM), without a hit: at the top dose activity, negative = less viability, actives largely listed as cytotoxic;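 note: NT is the 2HG producing partner of a matched IDH1 knockdown line; potency is the fitted concentration of half-maximal effect; 0% = DMSO-treated cells and -100% = media-only wells without cells; nearly all actives have a fitted effect of over 55% in size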
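750 cells/well, RPMI + 5% FBS; 2 h settle, compound pin-transfer, 48 h at 37 degrees C. CellTiter-Glo 10 min RT, luminescence. Normalized to DMSO and media-only wells.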
IL1B secr inh: inhibitors of inflammasome signaling (IL-1 beta secretion). THP-1 LPS/ATP IL-1B secretion, AlphaLISA, 16 h; active compounds read low. activity change, % at 57.5 µM. 360,000 compounds, 4.7% hits. AID 743279; in the data active = activity change below about -50%; inconclusive = mostly about -30% to -49%
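THP-1 cells pretreated 1 hr with compounds (up to 57.5 uM final), then stimulated with LPS (250 ng/mL final) plus ATP (1.25 mM final); secreted IL-1B measured by AlphaLISA after 16 hr, decreased signal indicating inhibition.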
HT1080 IDH1KD tx: HT-1080 IDH1 knockdown cell toxicity (counter line); 360,000 compounds, 2% hits; AID 686971; HT-1080 IDH1 knockdown viability, ATP luminescence, 48 h; Potency, µM (doses to about 46.1 µM), for the others: at the top dose activity, negative = toxicity, most hits filed as cytotoxic;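 note: potency is the fitted concentration of half-maximal effect; 0% = DMSO wells and -100% = cell-free medium wells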
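IDH1KD HT-1080 cells, 750/well, RPMI + 5% FBS; compound pinned after 2 h settling; 48 h, 37 °C; CellTiter-Glo luminescence; % activity normalised to DMSO and no-cell wells; curves fitted, classed by r2 and efficacy.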
DT40 TDP1 CPT: growth inhibition of DT40 Tdp1-/-;hTDP1 cells with camptothecin (screen for TDP1 inhibitors). Potency, µM (doses to about 46.2 µM), for inactives: top-dose activity change, negative = growth inhibition, hits mostly inhibitors. 420,000 compounds, 12% hits. chicken DT40 Tdp1-/-;hTDP1 cells + 20 nM CPT, ATP luminescence, 48 h; note: potency is the fitted concentration of half-maximal effect; nearly all actives have a fitted effect of over 55% in size
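Chicken DT40 Tdp1-/- cells stably complemented with human TDP1 were seeded at 400 cells/well in medium containing 20 nM camptothecin, exposed to pin-transferred compounds, and grown at 37 °C for at least 48 hr. Viability was read as ATP luminescence.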
TDP1 cell noCPT: qHTS for Inhibitors of human tyrosyl-DNA phosphodiesterase 1 (TDP1): qHTS in cells in absence of CPT; DT40 Tdp1-/- hTDP1 cells, no CPT, ATP luminescence, 48 h; Potency, µM (top dose mostly 46.2 µM), for the others: at the top dose activity change, negative = growth inhibition, most hits filed as inhibitors; 420,000 compounds, 15% hits; note: potency is the fitted concentration of half-maximal effect; nearly all actives have a fitted effect of over 55% in size
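Camptothecin absent (DMSO only). Human TDP1-complemented DT40 knockout cells, 400 cells/well, 37 °C for minimum 48 hr; ATP measured via CellTiter-Glo, 30 min dark incubation, luminescence.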
* marks the source's active call; other numbers are inactive results. Hits are enriched below; roughly 19% of the tested compounds scored in any of these assays. Unless noted, calls come from the whole dose curve; as a rule, active = well fitted curve in the direction sought with a large enough effect; inconclusive = small, poorly fitted or top-dose-only effect, or another doubt; inactive = no such curve, though single readings can be large; an effect the other way counts as inactive or inconclusive. Unless noted, % is set by controls: 0 for no effect and ±100 for the full control effect.

For CC(=O)N1c2ccc(S(=O)(=O)N3CCCC(C(=O)NCc4ccccc4)C3)cc2CC1C (stereo unspecified) the results were HT1080NT lethal 0%, IL1B secr inh -5, HT1080 IDH1KD tx 7%, DT40 TDP1 CPT -24% and TDP1 cell noCPT inconclusive.
NC1=Nc2cccc3cccc1c23 was read as HT1080NT lethal inconclusive, IL1B secr inh -65*, HT1080 IDH1KD tx inconclusive, DT40 TDP1 CPT inconclusive and TDP1 cell noCPT 16µM*.
`CC1(C(=O)Nc2cccc3cccnc23)CCN1Cc1csc2ccccc12` (stereo unspecified) gave HT1080NT lethal -38%, IL1B secr inh 0, HT1080 IDH1KD tx 0%, DT40 TDP1 CPT -87% and TDP1 cell noCPT -76%.
For CSCCC(NC(=O)COc1ccccc1)C(=O)N(C)Cc1c(F)cccc1Cl (stereo unspecified) the results were HT1080NT lethal -6%, IL1B secr inh -6, HT1080 IDH1KD tx -4%, DT40 TDP1 CPT 21µM* and TDP1 cell noCPT 12µM*.
O=C(CCCCn1ccc(=O)[nH]c1=O)Nc1ccc(C(=O)O)c(O)c1 was read as HT1080NT lethal 0%, IL1B secr inh 4, HT1080 IDH1KD tx 6%, DT40 TDP1 CPT -3% and TDP1 cell noCPT -10%.
Screening COc1ccc(C(=O)Nc2ccc3nc(SCC(=O)N4CCc5ccccc54)sc3c2)cc1 returned DT40 TDP1 CPT 2.9µM* and TDP1 cell noCPT 5.2µM*.
For COc1ccc(N2CCN(C(=O)Cc3ccc(OC)c(OC)c3)CC2)cc1 the results were HT1080NT lethal -14%, IL1B secr inh -2, HT1080 IDH1KD tx -16%, DT40 TDP1 CPT 8.2µM* and TDP1 cell noCPT 16µM*.
O=C(CCc1cn(Cc2ccc(F)cc2)c2ccccc12)N1CCOCC1 was read as HT1080NT lethal 3%, IL1B secr inh 4, HT1080 IDH1KD tx 1%, DT40 TDP1 CPT -21% and TDP1 cell noCPT -9%.
`COc1cc(NS(=O)(=O)c2ccc(C)cc2)ccc1-n1cnnn1` gave HT1080NT lethal -6%, IL1B secr inh 44, HT1080 IDH1KD tx -25%, DT40 TDP1 CPT inconclusive and TDP1 cell noCPT -20%.
For COCCn1c(SCC(=O)Nc2cc(C)on2)nc2ccccc2c1=O the results were HT1080NT lethal 0%, IL1B secr inh 7, HT1080 IDH1KD tx 15%, DT40 TDP1 CPT -9% and TDP1 cell noCPT inconclusive.
O=C(CCCCCn1c(=O)[nH]c2ccsc2c1=O)NCc1ccccc1 was read as DT40 TDP1 CPT 3% and TDP1 cell noCPT -30%.
N/C(Cc1ccc([N+](=O)[O-])cc1)=N\OC(=O)c1ccc([N+](=O)[O-])cc1 was read as HT1080NT lethal -1%, IL1B secr inh inconclusive, HT1080 IDH1KD tx -4%, DT40 TDP1 CPT inconclusive and TDP1 cell noCPT inconclusive.
`Cc1cc(N2CCN(c3cccc(C(F)(F)F)c3)CC2)n2ncnc2n1` gave HT1080NT lethal 3%, IL1B secr inh -12, HT1080 IDH1KD tx 8%, DT40 TDP1 CPT inconclusive and TDP1 cell noCPT 23µM*.
Screening COc1ccc(-c2oc3ccc(-c4ccc5c(c4)OCO5)cc3c2-c2ccc(OC)nc2)cc1 returned HT1080NT lethal 3%, IL1B secr inh -14, HT1080 IDH1KD tx 12%, DT40 TDP1 CPT inconclusive and TDP1 cell noCPT inconclusive.
Screening COc1ccccc1C(=O)Nc1ccccc1N1CCCCC1 returned HT1080NT lethal -5%, IL1B secr inh -28, HT1080 IDH1KD tx -15%, DT40 TDP1 CPT inconclusive and TDP1 cell noCPT 18µM*.
For CC1(C)Cc2nc3sc4c(OCc5ccccc5)ncnc4c3cc2CO1 the results were HT1080NT lethal 10%, IL1B secr inh 55, HT1080 IDH1KD tx 3%, DT40 TDP1 CPT inconclusive and TDP1 cell noCPT 18µM*.
CSc1ccccc1OCc1cc(C(=O)NC(C)Cn2cncn2)no1 (stereo unspecified) was read as HT1080NT lethal 11%, IL1B secr inh 4, HT1080 IDH1KD tx 12%, DT40 TDP1 CPT 0% and TDP1 cell noCPT -15%.
O=C(CCN1C(=O)c2ccccc2C1=O)Nc1cccnc1 was read as HT1080NT lethal 20%, IL1B secr inh -6, HT1080 IDH1KD tx 14%, DT40 TDP1 CPT 5% and TDP1 cell noCPT 1%.
`CCc1ccc(NC(=O)CSc2nccn2C2CCCC2)cc1` gave DT40 TDP1 CPT 18µM* and TDP1 cell noCPT inconclusive.
Screening CCOc1ccccc1NC(=O)CN1CCC(C(=O)c2ccc(F)cc2)CC1 returned HT1080NT lethal -4%, IL1B secr inh -4, HT1080 IDH1KD tx -9%, DT40 TDP1 CPT 21µM* and TDP1 cell noCPT 26µM*.
`COC(=O)[C@H](C)NC(=O)NCc1ccccc1` gave HT1080NT lethal 14%, IL1B secr inh -4, HT1080 IDH1KD tx 7%, DT40 TDP1 CPT 10% and TDP1 cell noCPT -14%.
For COc1ccc(C2CC=C(C(C)=O)CN2S(=O)(=O)c2ccccc2)cc1 (stereo unspecified) the results were HT1080NT lethal 3%, IL1B secr inh -13, HT1080 IDH1KD tx -5%, DT40 TDP1 CPT inconclusive and TDP1 cell noCPT 21µM*.
`COc1ccc(-c2nc(C)ncc2-c2ccc(Cl)cc2)c(O)c1` gave HT1080NT lethal -1%, IL1B secr inh -12, HT1080 IDH1KD tx -3%, DT40 TDP1 CPT 15µM* and TDP1 cell noCPT -11%.
Screening CCOC(=O)Nc1cccc2ccccc12 returned HT1080NT lethal 3%, IL1B secr inh 11, HT1080 IDH1KD tx 2%, DT40 TDP1 CPT 5% and TDP1 cell noCPT -8%.
Cc1ccc(-c2nnc(-c3ccc(NC(=O)c4ccco4)cc3)o2)cc1 was read as HT1080NT lethal -4%, IL1B secr inh 0, HT1080 IDH1KD tx -1%, DT40 TDP1 CPT 23µM* and TDP1 cell noCPT 21µM*.
Screening Nc1nonc1-c1nc2ccccc2n1CC(=O)Nc1cccc(Cl)c1Cl returned DT40 TDP1 CPT 5.2µM* and TDP1 cell noCPT 5.8µM*.
NCCC(=O)[N-][C@@H](Cc1cnc[nH]1)C(=O)O.[Zn] was read as DT40 TDP1 CPT -1% and TDP1 cell noCPT 3%.
For CC1(c2ccc(F)cc2)OC(=O)c2c1ccc1ccccc21 (stereo unspecified) the results were HT1080NT lethal 3%, IL1B secr inh 18, HT1080 IDH1KD tx 0%, DT40 TDP1 CPT inconclusive and TDP1 cell noCPT 18µM*.
Cc1cc(C)nc(NS(=O)(=O)c2ccc(NC(=O)c3snnc3C)cc2)n1 was read as HT1080NT lethal 0%, IL1B secr inh 12, HT1080 IDH1KD tx -1%, DT40 TDP1 CPT -2% and TDP1 cell noCPT 19%.
